Results filed as inconclusive are left out. Entries that show only a call come without a potency. A number with no mark means an inactive call. Calls of active or inactive are those of the source. Calls follow the shape of the dose curve; as a rule, active = well fitted cell-killing curve with a large enough effect; inconclusive = small, poorly fitted or top-dose-only effect, or effect the other way; inactive = flat fitted curve, though single readings scatter.
These molecules were tested on Tov112D (assay: Primary qHTS to identify gynecologic anti-cancer compounds using libraries of approved drugs and bioactive compounds (AID 1345084; also: nearly all actives have a fitted effect of over 55% in size)). Details: Gynecologic cancer cell panel viability, ATPlite luminescence, 48 h; series mostly up to 57.5 µM.
How it was run: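 Cytotoxicity screen measuring ATP content by luciferase luminescence. Each compound is applied at five concentrations for 48 h at 37 C with 5% CO2.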
In the case of `CN1CCN(C(=O)CN[C@@H]2C[C@H]2c2ccc(OCc3ccccc3)cc2)CC1`, the Potency is reported as “inactive”.
In the case of `O=C(Nc1ccc(-n2nc(C(F)(F)F)cc2C(F)(F)F)cc1)c1ccncc1F`, the Potency is reported as “inactive”.
For `COc1ccc(NC(=O)C2C[C@H](C)CC[C@H]2C(C)C)cc1` (some centres undefined), the Potency was “inactive”.
With `O=C(Nc1cc(C(F)(F)F)ccc1N1CCCCC1)c1ccncc1` the Potency was “inactive”.
`COc1cc(C2OC(c3ccc(OC)c(OC)c3)C(C)C2C)ccc1O` (centres undefined) was tested, and the Potency was “inactive”.
In the case of `CC1CCC(=O)CC(SCC(O)C(=O)O)CCC(=O)O1` (centres undefined), the Potency is reported as “inactive”.
`O=C(Nc1ccc(C(F)(F)F)cn1)N1CCN(c2ncccc2C(F)(F)F)CC1` was tested, and the Potency was “inactive”.
With `COc1cc(O)cc(OC2OC(CO)C(O)C(O)C2O)c1` (centres undefined) the Potency was “inactive”.
For `CC(=O)O[C@H]1C[C@@](O)(C(C)C)[C@@H]2[C@@H](OC(=O)c3ccc(O)cc3)CC(C)=CC[C@@]12C`, the Potency was “inactive”.
`COC(=O)CC[C@@H](C)C1CCC2C3CCC4C[C@H](OC(C)=O)CCC4(C)C3C[C@H](O)C21C` (some centres undefined) was tested, and the Potency was “inactive”.
`C=C1CC[C@H]2C(=C)CC[C@H]3C(=C)C(=O)O[C@@H]3[C@@H]12` was tested, and the Potency was “inactive”.
`COc1cccc(NCCC2(c3ccccc3)CC(C)(C)OC(C)(C)C2)c1` was tested, and the Potency was “inactive”.
In the case of `COc1cc(C(=O)NCC2(N(C)C)CCCC2)cc(OC)c1OCc1ccccc1`, the Potency is reported as “inactive”.
For `Cc1cnn(-c2ccccc2)c1NC(=O)COCc1ccccc1`, the Potency was “inactive”.
For `C=CC(C)(C)c1[nH]c2ccccc2c1C[C@@H]1NC(=O)[C@H](C)NC1=O`, the Potency was “inactive”.
`O[C@@](Cc1ncc(CC2(C(F)(F)F)CC2)[nH]1)(c1ccc(-n2cccn2)cc1)C(F)(F)F` was tested, and the Potency was “inactive”.
With `CC1(C)CCC2(C(=O)OC3OC(COC4OC(CO)C(O)C(O)C4O)C(O)C(O)C3O)CCC3(C)C(=CCC4C5(C)CCC(OC6OCC(O)C(O)C6O)C(C)(C)C5CCC43C)C2C1O` (centres undefined) the activity change, negative = cytotoxicity was -9.09% [at 11.6 µM].
For `C=C(COC(=O)C(O)C(O)CN)C12OC1C1(C)C(=CC2=O)C(O)C(O)CC1C` (centres undefined), the Potency was “inactive”.
In the case of `CC(C)(C)C1CCN(C(=O)n2ncc(C(O)(c3ccccc3)c3ccccc3)n2)CC1`, the Potency is reported as “inactive”.
With `O=c1[nH]c([C@@H]2CCCN2)nc2c1oc1ccc(Cl)cc12` the Potency was “inactive”.
`CC(C)(O)C1CC(=O)C2(C)C(CCC3(C)C(c4ccoc4)OC(=O)C4OC432)C12CCC(=O)OC2` (centres undefined) was tested, and the Potency was “inactive”.
In the case of `C/C=C\NC(=O)C1NC(=O)C(CC(N)=O)NC(=O)C(NC(=O)C(=O)C(C)CC)Cc2ccc(O)c(c2)-c2cccc3c2NC(=O)C3(O)C1O` (centres undefined), the Potency is reported as “inactive”.
`COc1ccc(CN2CCN(C(=O)CCNC(=O)c3ccc(C(C)(C)C)cc3)CC2)cc1` was tested, and the Potency was “inactive”.
For `Cc1ccccc1C(C(=O)NC1CCCCC1)N(C(=O)Cn1cnc2ccccc21)c1cccc(F)c1` (centres undefined), the Potency was “inactive”.
For `COc1c2c(c(C)c3c1C(=O)OC3)O[C@@]1(C)C[C@@H](OC(C)=O)[C@]34O[C@](OC)(CC[C@]3(C)[C@H]1C2)OC4(C)C`, the Potency was “inactive”.
`CC(C)c1ccc(NC(=O)Cn2cnc3c2c(=O)n(C)c(=O)n3C)cc1` was tested, and the Potency was “inactive”.
For `Cc1ccc(N2CCN(S(=O)(=O)N3CCCCC3)CC2)c(C)c1`, the Potency was “inactive”.
In the case of `COc1ccc(S(=O)(=O)Nc2cc(Cl)cc(Cl)c2OC)cc1N1CCNCC1`, the Potency is reported as “inactive”.
In the case of `O=C(NCCN1CCC(n2c(=O)[nH]c3ccccc32)CC1)c1cc2cc(F)ccc2[nH]1`, the Potency is reported as “inactive”.
In the case of `C=C1C(=O)OC2C1CCC1(C)C(O)CCC(=C)C21` (centres undefined), the Potency is reported as “inactive”.
In the case of `COc1ccc(C#Cc2ccc(C(=O)N3CCC[C@@H](CO)C3)cc2)cc1`, the Potency is reported as “inactive”.
For `C#CCNCc1cc2cc(OCc3ccccc3)ccc2[nH]1`, the Potency was “inactive”.
With `CCS(=O)c1nc(-c2cccc(OCc3ccccc3)c2)cc(C(F)(F)F)n1` (centres undefined) the Potency was “inactive”.
With `COC(=O)C(Cc1ccc(OCCn2c(=O)sc3cc(C(=O)c4ccccc4)ccc32)cc1)C(=O)OC` the Potency was “inactive”.
In the case of `CCC/C=C/c1cc2c(C=O)c(O)c(CC=C(C)C)cc2o1`, the Potency is reported as “inactive”.
In the case of `O=C(NCc1ccccc1)c1ccc2c(=O)n(-c3cccc(C(F)(F)F)c3)c(=S)[nH]c2c1`, the Potency is reported as “inactive”.
`CCC(CC)C(=O)OC12C(OC(=O)C(C)C)C(C)C3(O)C(C=C(CO)CC4(O)C(=O)C(C)=CC43)C1C2(C)C` (centres undefined) was tested, and the Potency was “inactive”.
For `COc1ccc2cc(-c3cc(-c4cc(Cl)cc(Cl)c4)nn3C(C)c3ccc(C(=O)NCCC(=O)O)cc3)ccc2c1` (centres undefined), the Potency was “inactive”.
With `CC(C)[C@@H](c1ccc(C(F)(F)F)cc1CN(Cc1cc(C(F)(F)F)cc(C(F)(F)F)c1)c1nnn(C)n1)N1CCC(C(=O)O)CC1` the Potency was “inactive”.

Source: PubChem BioAssay (NCATS)
